# PubChem BioAssay AID504850 (National Center for Advancing Translational Sciences (NCATS), 2011)
# About 1,200 (52%) of roughly 2,300 compounds were called active. Another 34% or so got no clear call; they are omitted. The call rests on the fitted dose curve; in most records, active means well fitted inhibition curve with a large enough effect; inconclusive means small, poorly fitted or top-dose-only effect, or effect the other way; inactive means no such curve, though single readings can be large or run the other way. The set was probably picked from earlier hits. The list shows a part of the results.
# Test: Confirmation screen for delayed death inhibitors of the malarial parasite plastid, 48 hour incubation; further: nearly all actives have a fitted effect of over 65% in size
# Details: P. falciparum-infected erythrocytes, luciferase growth; series mostly up to 28.7 µM
# Summary of the method: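 Erythrocytes infected with luciferase-expressing P. falciparum (2% hematocrit, 0.1% parasitemia) incubated with compounds 48 hours at 37 C, 5% CO2, in RPMI/Albumax. Growth inhibition scored as reduced luminescence after detection reagent.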
# Potency means the concentration at half of the fitted maximal effect.
row,Compound,Potency
1,COc1ccccc1NC(=S)NCc1cccs1,inactive
2,CCn1nc(C)c(NC(=O)CC23CC4CC(CC(C4)C2)C3)c1C,inactive
3,CC(C)c1ccc(NC(=O)c2cc(S(=O)(=O)N3CCCC3)c[nH]2)cc1,12.6 µM (active)
4,COc1ccc(-n2c(C)cc(C(=O)COC(=O)Cc3n[nH]c(=O)c4ccccc34)c2C)cc1,5.62 µM (active)
5,CCOC(=O)c1cc(-c2ccc(C)cc2)n(CCC(=O)NCCN(C)C)c1C,11.2 µM (active)
6,Cc1ccc(S(=O)(=O)N(Cc2ccccc2)C(C)C)cc1,inactive
7,Cc1cccc(C)c1Nc1c(-c2ccc(N3CCOCC3)cc2)nc2ncccn12,12.6 µM (active)
8,NC1=NC[C@@H](Cc2ccc(O)cc2)N1CCc1cccc(F)c1,10 µM (active)
9,CCOC(=O)c1c(-c2cccc(C)c2)csc1NC(=O)c1c(-c2ccccc2)noc1C,11.2 µM (active)
10,CCOc1ccc2c(c1)C(N(CCN1CCOCC1)C(=O)Nc1ccccc1)CC(C)(C)O2 (configuration not stated),12.6 µM (active)
11,COc1ccc(/C=C/C(=O)c2ccccc2)cc1Cn1nnc2ccccc21,10 µM (active)
12,CCCCCCCNC(=O)C1(CC2CC(c3ccc(Cl)cc3)=NO2)CCN(C(=O)Cc2ccc(F)cc2)CC1 (configuration not stated),11.2 µM (active)
13,O=S(=O)(CC(CN1CCCCC1)N1CCCCC1)c1ccccc1 (configuration not stated),11.2 µM (active)
14,CCCCCCCCC[n+]1cccc2c3ccccc3ccc21,0.398 µM (active)
15,COC(=O)[C@H](Cc1ccccc1)N(C)S(=O)(=O)c1cccc(S(=O)(=O)N(C)[C@@H](Cc2ccccc2)C(=O)OC)c1,12.6 µM (active)
16,Cc1cc(C)cc(-n2c3nc4ccccc4nc3c3c(=O)n(Cc4ccco4)cnc32)c1,12.6 µM (active)
17,CC1CCN(C(=O)C2CCCN(c3ncnc4c3nc3n4CCCCC3)C2)CC1 (configuration not stated),14.1 µM (active)
18,O=C(Nc1ccc(O)cc1)C1CC=CCC1 (configuration not stated),7.94 µM (active)
19,CC(C)(C)NC(=O)[C@H]1CN(Cc2cccnc2)CCN1C[C@@H](O)C[C@@H](Cc1ccccc1)C(=O)N[C@H]1c2ccccc2C[C@H]1O,7.94 µM (active)

row,Compound,Potency
1,COc1ccc(S(=O)(=O)N2CCCN(S(=O)(=O)c3ccc(OC)c(C)c3)CC2)cc1C,14.1 µM (active)
2,Cc1ccc(-n2cc(CN3CCC(CO)(Cc4cccc(C(F)(F)F)c4)CC3)cn2)cc1,7.94 µM (active)
3,CC(=O)Nc1sc(C)c(C)c1C(=O)OCC(=O)N(CC(C)C)C1CCS(=O)(=O)C1 (configuration not stated),12.6 µM (active)
4,Cc1ccc(Cl)cc1N1CCN(Cc2nc3c(c(=O)[nH]c(=O)n3C)n2CCc2ccccc2)CC1,7.08 µM (active)
5,Cc1cccc(N/N=C(\C(N)=O)C2=NC(C)(C)Cc3ccccc32)c1,4.47 µM (active)
6,COc1cc2cc(CN(Cc3cccs3)C(=S)Nc3ccc(C)cc3)c(=O)[nH]c2cc1OC,10 µM (active)
7,COc1ccc(/C=C/C(=O)NC(=S)NN2CCCCC2c2cccnc2)cc1 (configuration not stated),12.6 µM (active)
8,Cc1cc(C)nc(SCc2nnc(SCC(=O)Nc3nc(-c4ccccc4)cs3)n2C)n1,14.1 µM (active)
9,Cc1ccc(C(=O)NNc2c3ccccc3nc3ccccc23)cc1,15.8 µM (active)
10,COc1ccccc1NC(=O)c1oc2ccccc2c1NC(=O)C1CC1,8.91 µM (active)
11,Cc1nc(-c2ccc(S(=O)(=O)N3CCCN(CCc4ccccc4)CC3)s2)cs1,10 µM (active)
12,Cc1ccccc1C1=NC(C(F)(F)F)(C(F)(F)F)c2c(n(-c3ccc(F)cc3)c(=O)[nH]c2=O)N1,10 µM (active)
13,Cc1cccc(N2CCN(C(=O)C3CCN(c4ncnc5c4nc4n5CCCCC4)CC3)CC2)c1C,14.1 µM (active)
14,CCCCCCC1C(C#N)=C(N)OC2=C1C(=O)CCC2 (configuration not stated),inactive
15,O=C(N/N=C(\CC(=O)c1cccs1)C(F)(F)F)c1ccncc1,inactive
16,CSc1ccc(C2c3[nH]c4ccccc4c3CCN2C(=O)c2ccnn2C)cc1 (configuration not stated),7.08 µM (active)
17,Cc1ccc(NC(=O)CSc2nc3ccccc3c(=O)n2CCCN2CCCCC2)cc1Cl,7.94 µM (active)
18,CCOC(=O)c1c(C)nc(C)c(C(=O)OCC)c1-c1ccc(Br)cc1,12.6 µM (active)
19,O=C(CSc1nc2c(sc3ccccc32)c(=O)n1-c1ccccc1)NCc1ccco1,11.2 µM (active)

row,Compound,Potency
1,O=C(Nc1ccc(Cl)cc1)c1ccc(CN2CCc3ccccc3C2)cc1,14.1 µM (active)
2,CCc1ccc(N/C(SCc2cccc(F)c2)=C(/C#N)C(=O)NCc2ccco2)cc1,10 µM (active)
3,Cc1ccc(-c2nn(C(C)(C)C)c3ncnc(N)c23)cc1,5.62 µM (active)
4,Cn1nnnc1Sc1ncnc2scc(-c3cccc(F)c3)c12,12.6 µM (active)
5,CCc1ccccc1Nc1nc(N)nc(COC(=O)CCNS(=O)(=O)c2ccccc2)n1,12.6 µM (active)
6,CC(=O)O[C@H]1C(=O)[C@@]2(C)[C@H]([C@H](OC(=O)c3ccccc3)[C@]3(O)C[C@H](OC(=O)[C@H](O)[C@@H](NC(=O)c4ccccc4)c4ccccc4)C(C)=C1C3(C)C)[C@]1(OC(C)=O)CO[C@@H]1C[C@@H]2O,0.501 µM (active)
7,O=C(/C=C/c1cccnc1)/C=C/c1cccnc1,4.47 µM (active)
8,CCCN(CCC)CCNC(=O)C1c2ccccc2C(=O)N2CCc3ccccc3C12 (configuration not stated),inactive
9,CCOc1ccccc1N(CC(=O)Nc1ccc(S(=O)(=O)N2CCCC2)cc1)S(C)(=O)=O,12.6 µM (active)
10,Cc1cccc(N2CCN(C3=NC(=O)C(Cc4ccccc4)S3)CC2)c1 (configuration not stated),1.78 µM (active)
11,CC(C)=N/N=C1/NC(=O)C(Cc2ccccc2)S1 (configuration not stated),11.2 µM (active)
12,Cn1nc([N+](=O)[O-])nc1Sc1nnc(-c2ccccc2)o1,11.2 µM (active)
13,COc1ccccc1N1CCN(C(=O)c2ccc3[nH]c4c(c3c2)CCCC4)CC1,12.6 µM (active)
14,CN(C)c1cc[n+](CC(=O)Nc2ccc(OC(F)F)cc2)cc1,2.82 µM (active)
15,Cc1ccc(NS(=O)(=O)c2ccc(-c3cnc(C4CC4)o3)cc2)c(C)c1,5.01 µM (active)
16,Cc1cccc(CN2C(=O)c3ccccc3S(=O)(=O)c3ccc(C(=O)NCCCN4CCCC4)cc32)c1,3.98 µM (active)
17,CC(C)NC(=O)c1onc(CSc2cccc3ccccc23)c1C(=O)O,inactive
18,Cc1ccc(-c2nnn(CC(=O)Nc3ccc4nn(-c5ccccc5)nc4c3)n2)o1,inactive
19,C=CCSC(=C(C#N)C#N)c1cc2c([nH]1)CCCC2,7.08 µM (active)
